# Reference: the supplement of paper PMC10127200
# Structures can show the parent of a compound that is named as a salt.
# Tests used:
# Test in all cases: Euclidean distance of Cell Painting phenotypic profile (signed KS, 77 features) to DMSO centroid (dimensionless distance); 5 or 10 uM (library dependent); higher = stronger phenotypic change vs DMSO (phenoactivity)
# Settings in all cases: 48 h
# [1] = test system: 786-O
# Outline: (§1)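 Library compounds were applied at 10 or 5 uM, depending on the library, with 0.1% DMSO final, for 48 h to five cancer lines and a healthy fibroblast line. After staining, cells were imaged confocally at 20X across 9 fields per well, and Harmony extracted 77 features, each scored as a signed Kolmogorov-Smirnov statistic against vehicle wells on the same plate. Phenoactivity is the Euclidean distance between each profile and the median vehicle profile, with profiles first plate-position corrected, correlation-weighted and averaged over replicates at the top dose.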
# [2] = test system: A549
# Outline: as §1
# [3] = test system: DU145
# Outline: as §1
# [4] = test system: FB
# Outline: as §1
# [5] = test system: HEPG2
# Outline: as §1
# [6] = test system: OVCAR4
# Outline: as §1
Structure (SMILES),Euclidean distance [1],Euclidean distance [2],Euclidean distance [3],Euclidean distance [4],Euclidean distance [5],Euclidean distance [6]
CC(=O)O[C@H]1CC[C@@]2(C)C(=CC[C@@H]3[C@@H]2CC[C@]2(C)C(c4cccnc4)=CC[C@@H]32)C1 [Abiraterone Acetate],1.52,1.19,0.94,0.94,0.44,0.818
O=C1NC(=O)C(c2ccccc2)(c2ccccc2)N1 [Phenytoin],0.857,0.495,1,1.34,0.945,0.752
CN1CCC(COc2cnc(-c3cccc(Cn4nc(-c5cccc(C#N)c5)ccc4=O)c3)nc2)CC1,1.74,3.89,2.96,2.46,1.76,1.52
COc1ccc(C2OCC3C(c4cc(OC)c(OC)c(OC)c4)OCC23)cc1OC (stereo not drawn) [Magnolin],0.904,0.78,1.05,1.02,0.56,0.966
COc1ccc(Cl)cc1C(=O)NCCc1ccc(S(=O)(=O)NC(=O)NC2CCCCC2)cc1 [Glyburide],1.1,0.731,1.49,1.27,2.08,1.32
COc1cc(CNC(=O)CCCC/C=C\C(C)C)ccc1O [Zucapsaicin],0.772,0.503,0.672,0.743,0.98,1.01
Cc1cccc(C)c1NC(=O)c1cc(S(N)(=O)=O)c(Cl)cc1O [Xipamide],1.51,0.665,0.648,1.08,0.576,1.08
CS(=O)(=O)N1CCc2c(-c3cnc(N)nc3)nc(N3CCOCC3)nc21,1.32,2.54,0.984,2.13,0.817,2.01
CCN(CCCc1ccccc1)CCCc1ccccc1 [Alverine Citrate],0.97,1.06,1.22,1.12,0.789,1.01
O=C1Nc2ccc(Cl)cc2[C@@](C#CC2CC2)(C(F)(F)F)O1 [Efavirenz],1.21,1.3,2.23,1.28,0.747,1.1
CNC(=O)c1ccc(N2C(=S)N(c3ccc(C#N)c(C(F)(F)F)c3)C(=O)C2(C)C)cc1F [Enzalutamide (MDV3100)],0.957,1.37,1.2,1.38,0.965,1.18
COc1cc2c(Oc3ccc4[nH]c(C)cc4c3F)ncnc2cc1OCCCN1CCCC1 [Cediranib (AZD2171)],4.22,4.27,3.51,4.47,3.58,4.53
CS(=O)(=O)OCCCCOS(C)(=O)=O [Busulfan],1.22,0.648,0.667,0.953,0.977,1.95
CNCCc1ccccn1 [Betahistine 2HCl],1.56,0.851,1.21,0.822,0.61,1.03
O=c1c(-c2ccc(O)cc2)coc2cc(O)cc(O)c12 [Genistein],1.75,1.52,1.14,1.28,0.498,1.13
CCOC(=O)C(C)(C)Oc1ccc(Cl)cc1 [Clofibrate],0.866,0.429,1.7,1.41,0.393,0.939
C[C@]1(COc2ccc(N3CCC(Oc4ccc(OC(F)(F)F)cc4)CC3)cc2)Cn2cc([N+](=O)[O-])nc2O1 [Delamanid],0.922,1.11,0.888,0.823,0.492,0.969
Cn1cc(C(=O)[C@@H]2CCc3[nH]cnc3C2)c2ccccc21 [Ramosetron Hydrochloride],1.07,0.965,0.791,1.34,0.731,1.41
CCCCC[C@H](O)/C=C/[C@H]1[C@H](O)CC(=O)[C@@H]1C/C=C\CCCC(=O)O [Prostaglandin E2 (PGE2)],1.77,0.85,0.915,1.08,0.522,1.33
COC(=O)[C@]12CCC(C)(C)C[C@H]1[C@H]1C(=O)C=C3[C@@]4(C)C=C(C#N)C(=O)C(C)(C)[C@@H]4CC[C@@]3(C)[C@]1(C)CC2 [Bardoxolone Methyl],5.4,5.71,5.63,2.1,4.01,6.33
Cc1ccc([C@@H]2O[C@H](CO)[C@@H](O)[C@H](O)[C@H]2O)cc1Cc1ccc(-c2ccc(F)cc2)s1 [Canagliflozin],1.32,1.86,0.716,1.12,0.807,1.77
CC(C)CN(C[C@@H](O)[C@H](Cc1ccccc1)NC(=O)O[C@H]1CCOC1)S(=O)(=O)c1ccc(N)cc1 [Amprenavir],1.35,1.29,1.22,1.22,1.26,1.6
COc1c(C)c2c(c(O)c1C/C=C(\C)CCC(=O)OCCN1CCOCC1)C(=O)OC2 [Mycophenolate Mofetil],2.59,3.61,2.11,3.32,2.76,3.19
N#Cc1ccc2[nH]c(O)c(-c3ccc(CN4CCOCC4)cn3)c2c1,3.45,2.98,2.02,1.79,1.72,3.02

Structure (SMILES),Euclidean distance [1],Euclidean distance [2],Euclidean distance [3],Euclidean distance [4],Euclidean distance [5],Euclidean distance [6]
CCc1c(Cl)c(O)c(Cl)c(O)c1C(=O)O[C@H]1[C@H](O)[C@H](OC)[C@H](OC/C2=C\C=C\C[C@H](O)/C(C)=C/[C@H](CC)[C@@H](O[C@@H]3OC(C)(C)[C@@H](OC(=O)C(C)C)[C@H](O)[C@@H]3O)/C(C)=C/C(C)=C/C[C@@H]([C@@H](C)O)OC2=O)O[C@@H]1C [Fidaxomicin],1.59,1.88,1.64,1.94,1.5,1.68
CCCc1nc(C(C)(C)O)c(C(=O)OCc2oc(=O)oc2C)n1Cc1ccc(-c2ccccc2-c2nnn[nH]2)cc1 [Olmesartan Medoxomil],2.78,2.49,2.38,3.38,3.32,3.28
O=C(COc1ccc(C(=O)c2ccccc2)cc1)NC1CCN(Cc2ccccc2)CC1 [AdipoRon],0.958,0.958,0.661,0.817,1.11,0.793
OCCn1cc(-c2ccc3c(c2)CC/C3=N\O)c(-c2ccncc2)n1,1.79,0.879,1.22,1.93,0.823,1.88
CCNC(=O)Nc1ccc(-c2nc3c(c(N4CCOC[C@@H]4C)n2)CCN(C2COC2)C3)cc1,3.58,3.22,1.78,4.11,3.1,4.55
COc1ccc(-c2ccc3c(N4CCOC[C@@H]4C)nc(N4CCOC[C@@H]4C)nc3n2)cc1CO,4,3.49,2.25,5.02,2.55,3.73
COc1nc2ccc(Br)cc2cc1[C@@H](c1ccccc1)[C@@](O)(CCN(C)C)c1cccc2ccccc12 [Bedaquiline],1.63,1.17,1.33,0.823,0.496,0.927
Cn1nc(C(C)(C)C)cc1C(=O)N[C@@H](Cc1cccc(Cl)c1)C(=O)NCC#N [Cathepsin Inhibitor 1],1.97,2.28,2.22,1.9,1.43,1.92
O=c1[nH]cc(F)c(=O)[nH]1 [Fluorouracil (5-Fluoracil. 5-FU)],1.5,3.01,1.12,2.37,2.13,2.12
COc1ccc(/C=C/C(=O)Nc2ccccc2C(=O)O)cc1OC [Trans-Tranilast],1.43,0.649,0.604,1.18,0.865,0.917
COc1ccc(Cc2cnc(N)nc2N)cc1OC [Diaveridine],0.784,1.57,1.59,1.23,0.387,1.42
CC(C)(C)c1cc(/C=C(\C#N)C(N)=S)cc(C(C)(C)C)c1O [Tyrphostin AG 879],1.54,1.46,0.926,0.967,0.81,1.01
CNC[C@H](O)c1ccc(O)c(O)c1 [Epinephrine bitartrate],0.553,0.655,0.818,0.827,0.637,0.577
CCOC(=O)N1CCC(=C2c3ccc(Cl)cc3CCc3cccnc32)CC1 [Loratadine],1.17,1.34,0.839,1.05,1.48,1.1
CN1CCN(C2CCN(C(=O)Nc3cc(Oc4ccc(NC(=O)C5(C(=O)Nc6ccc(F)cc6)CC5)c(F)c4)ccn3)CC2)CC1 [Golvatinib (E7050)],1.08,1.47,1.32,3.36,3.28,1.45
CCn1c(-c2nonc2N)nc2c(C#CC(C)(C)O)ncc(OC[C@H]3CCCNC3)c21,3.05,2.49,1.16,2,1.95,2.14
O=S(=O)(c1cccc2cnccc12)N1CCCNCC1 [Fasudil (HA-1077) HCl],1.52,0.649,1.94,0.846,1.28,0.851
CC(C)C[C@H](NC(=O)[C@H](CCc1ccccc1)NC(=O)CN1CCOCC1)C(=O)N[C@@H](Cc1ccccc1)C(=O)N[C@@H](CC(C)C)C(=O)[C@@]1(C)CO1 [Carfilzomib (PR-171)],5.78,4.54,5.77,0.729,4.79,5.41
O=C(/C=C/c1ccc(O)c(O)c1)O[C@H](Cc1ccc(O)c(O)c1)C(=O)O [Rosmarinic acid],0.778,0.874,0.818,0.847,0.532,0.722
CNCCc1ccccn1 [Betahistine],1.31,0.763,0.72,1.01,0.628,0.854
CC(C)NCC(O)COc1ccc(CC(N)=O)cc1 (stereo not drawn) [Atenolol],1.33,0.613,0.819,0.889,1.22,0.667
CN(C)CC/C=C1/c2ccccc2Sc2ccc(Cl)cc21 [Chlorprothixene],1.17,0.711,1.22,1.27,1.86,1.33
CNC[C@H](O)c1ccc(O)c(O)c1 [Epinephrine HCl],1.19,0.611,0.9,0.733,0.644,0.893
CC1(C)S[C@@H]2[C@H](NC(=O)[C@H](N)c3ccc(O)cc3)C(=O)N2[C@H]1C(=O)O [Amoxicillin],1.02,1.01,0.78,0.837,0.318,1.22
